From PubChem BioAssay
RGS4-Gao reg: modulates binding of RGS4 to human Galphao. P09471. Multiplexed bead flow cytometry; actives lie on both sides. binding response (% of control), % at 10 µM. 220,000 tested, 0.33% active; in the data active = binding response below about 49% or above about 150%; inactive = in between;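 also: fluorescent Galphao activated with aluminum fluoride binding bead-coupled RGS4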
Target sequence (P09471 whole entry, looked up): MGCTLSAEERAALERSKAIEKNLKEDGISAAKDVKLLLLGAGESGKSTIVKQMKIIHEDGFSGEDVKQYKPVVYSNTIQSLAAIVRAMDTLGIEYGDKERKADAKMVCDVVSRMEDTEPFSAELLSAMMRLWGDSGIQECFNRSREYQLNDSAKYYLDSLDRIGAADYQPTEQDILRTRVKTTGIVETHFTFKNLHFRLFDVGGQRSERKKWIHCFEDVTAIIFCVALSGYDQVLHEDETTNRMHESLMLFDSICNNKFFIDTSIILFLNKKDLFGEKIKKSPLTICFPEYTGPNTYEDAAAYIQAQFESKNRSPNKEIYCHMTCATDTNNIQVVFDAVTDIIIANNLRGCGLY
RGS8-Gao reg: regulators of human RGS8-Galphao interaction | P09471 | 220,000 tested, 0.34% active | multiplexed bead flow cytometry, RGS8-Galphao binding; actives lie on both sides | response (percent of control binding), % at 10 µM | AID 1423; in the data active = response below about 60% or above about 140%; inactive = in between;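 also: Galphao activated as the GDP aluminium fluoride complex binding bead-coupled RGS8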
Avidin fluor: avidin bead compound fluorescence profile; AID 1775; Avidin beads, compound fluorescence 488/530 nm, flow cytometry; active compounds read high; fluorescence (KMESF) at 10 µM; 220,000 tested, 0.38% active; in the data active = fluorescence above about 47
RGS7-Gao reg: modulates binding of RGS7 to human Galphao; 220,000 tested, 0.35% active; binding response (% of control), % at 10 µM; Multiplexed bead flow cytometry; actives lie on both sides; AID 1439; in the data active = binding response below about 49% or above about 150%; inconclusive = no clear call, values can overlap the other calls; inactive = in between;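 also: fluorescent Galphao held in activated GDP-AlF4 state binding bead-coupled RGS7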
GSH bead fluor: GSH bead compound fluorescence profile | GSH beads flow cytometry, compound fluorescence 488/530 nm; active compounds read high | fluorescence (KMESF) at 10 µM | 190,000 tested, 0.25% active; in the data active = fluorescence above about 89;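 also: glutathione beads carrying GST-tagged Bcl family fusion proteins plus one bare bead set; values are compound well signal with DMSO vehicle wells as background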
RGS16-Gao HTS: modulates binding between human RGS16 and Galphao; binding response (% of control), % at 10 µM; bead-based flow cytometry RGS16-Galphao binding, fluorescence; actives lie on both sides; O15492+P09471; 220,000 tested, 0.38% active;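 also: Galphao activated by GDP with aluminum fluoride before binding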
Target sequence (O15492 whole entry, looked up): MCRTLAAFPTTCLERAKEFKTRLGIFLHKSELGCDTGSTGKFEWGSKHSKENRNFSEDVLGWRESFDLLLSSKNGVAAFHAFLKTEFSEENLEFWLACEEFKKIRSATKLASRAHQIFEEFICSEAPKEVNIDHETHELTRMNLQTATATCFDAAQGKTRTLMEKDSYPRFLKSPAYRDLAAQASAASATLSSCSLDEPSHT
Target sequence (P09471 whole entry, looked up): as the sequence (P09471 whole entry, looked up) above
RGS-Gao: regulators of human RGS4-Galphao interaction; shares compounds with RGS16-Gao HTS; multiplexed bead flow cytometry, RGS–Galpha-o binding; RGS4–Galpha-o binding response, % at 10 µM; 1,600 tested, 99% active;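 also: fluorescently labeled Galpha-o bound to GDP with aluminium fluoride binding biotinylated RGS beads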
Avidin counter: interferes with biotinylated probe binding to avidin beads | shares compounds with RGS16-Gao HTS | streptavidin beads, fluorescein-biotin binding, flow cytometry | inhibition, % at 10 µM | 1,700 tested, under 10 active | AID 1783;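 active = inhibition above 50%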;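 also: median green fluorescence of gated singlet beads compared with DMSO control wells; 0% = DMSO wells and 100% = complete loss of bead fluorescence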
RGS8-Gao confirm: confirmation of regulators of human RGS8-Galphao interaction; shares compounds with RGS16-Gao HTS; bead-based flow cytometry RGS8-Galphao binding, fluorescence; actives lie on both sides; binding response (% of control), % at 10 µM; 1,700 tested, 3% active; AID 1836; in the data active = binding response below about 72% or above about 130%; inactive = in between;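 also: Galphao activated as GDP AlF4 complex before binding bead RGS8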
RGS7-Gao confirm: RGS7-Galphao interaction regulation, single point confirmation | bead-based flow cytometry RGS7-Galphao binding; actives lie on both sides | 1,700 tested, 7.8% active | shares compounds with RGS16-Gao HTS | AID 1837 | response (percent of control binding), % at 10 µM; in the data active = response below about 75% or above about 130%; inactive = in between;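 also: fluorescent Galphao activated with GDP and aluminum fluoride binding bead-coupled RGS7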
RGS16-Gao single: confirmation of regulators of human RGS16-Galphao interaction | shares compounds with RGS16-Gao HTS | bead-based flow cytometry, RGS16-Galphao binding; actives lie on both sides | response (% of control binding), % at 10 µM | 1,700 tested, 4% active; in the data active = response below about 74% or above about 130%; inactive = in between;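 also: Galphao activated as the GDP aluminium fluoride complex binding bead-coupled RGS16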
RGS4-Gao single: confirmation of regulators of human RGS4-Galphao interaction; shares compounds with RGS16-Gao HTS; RGS4-Galphao binding, multiplexed bead flow cytometry; actives lie on both sides; binding response (% of control), % at 10 µM; 1,700 tested, 4% active; in the data active = binding response below about 74% or above about 130%; inactive = in between
RGS19-Gao single: confirmation of regulators of human RGS19-Galphao interaction; response (percent of control binding), % at 10 µM; bead-based flow cytometry RGS19-Galphao binding; actives lie on both sides; 1,700 tested, 5% active; AID 1841; shares compounds with RGS16-Gao HTS; in the data active = response below about 50% or above about 160%; inactive = in between;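 also: 100% = no compound control and 0% = blank background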
* = called active by the depositor; ? = inconclusive; . = no result shown; [ ] = another dose, or the depositor's remark. A selection: hits, their analogues and other compounds. The true share with any hit is near 1.2%. Unless noted, no rule for the calls is given here.

SMILES	RGS4-Gao reg	RGS8-Gao reg	Avidin fluor	RGS7-Gao reg	GSH bead fluor	RGS16-Gao HTS	Avidin counter	RGS8-Gao confirm	RGS7-Gao confirm	RGS16-Gao single	RGS4-Gao single	RGS19-Gao single	others
CCN(CC)S(=O)(=O)c1ccc(C)c(NC(=S)NC2CCCCC2)c1	99	99	8	?	.	97	.	.	.	.	.	.
CCOC(=O)c1oc2cccc(OCC(O)CNC(C)C)c2c1C (stereo not drawn)	204*[activator]	125	127*	184*[activator]	31	231*[activator]	2	99	93	93	94	96
O=C(NCc1ccc2c(c1)OCO2)c1ccc(CSCc2ccccc2Cl)o1	54	75	7	48*	12	9	1	98	101	101	103	106	RGS-Gao=54*
CCOc1ccc(CCNC(=O)C(C)n2nc(C)n3c(cc4occc43)c2=O)cc1OCC (stereo not drawn)	96	98	8	97	14	99	.	.	.	.	.	.
COc1ccc2[nH]c(=O)c(COC(=O)c3cccs3)cc2c1	21*	22*	-2	20*	10	14	-2	101	92	98	101	84
Cc1ccc(N=Cc2c(O)[nH]c3ccccc23)c([N+](=O)[O-])c1	94	99	9	?	13	93	.	.	.	.	.	.
O=[N+]([O-])c1cc([N+](=O)[O-])c2c(=Nc3ccccc3)n(-c3ccccc3)n(O)c2c1	98	95	7	?	11	90	.	.	.	.	.	.
O=C(CS(=O)(=O)c1ccccc1)Nc1ccc(S(=O)(=O)Nc2ncccn2)cc1	35*	32*	13	35*	9	26	0	97	91	96	94	90
CCOC(=O)c1c(C)oc2ccc(NS(=O)(=O)c3cccs3)cc12	103	99	14	100	15	95	.	.	.	.	.	.
Cc1ccc(C(=O)Nc2ccc(S(=O)(=O)N3CCc4ccccc43)cc2)o1	98	97	8	97	11	95	.	.	.	.	.	.
CCn1c(C)nc2cc(C(=O)N/N=C/c3cccc(O)c3O)ccc21	91	94	6	87	19	91	.	.	.	.	.	.
COc1ccc(CCc2nnc(CCC(=O)NCCc3ncccc3C)o2)cc1	103	102	11	103	14	105	.	.	.	.	.	.
CC1(CC(=O)N/N=C/c2ccc(-c3cccc(C(F)(F)F)c3)o2)OCCO1	169*[activator]	115	254*	262*[activator]	10	204*[activator]	0	99	99	100	102	109
CC(c1ccccc1C(O)(c1ccccc1)c1ccccc1)N(C)C (stereo not drawn)	17*	14*	-3	7.0*	9	-43	1	104	107	108	107	91
O=C1CC(NNc2nc3ccccc3s2)C(=O)N1c1ccccc1 (stereo not drawn)	98	101	24	96	28	100	.	.	.	.	.	.
CCO[C@H]1OC(C(=O)N2CCN(Cc3ccc4c(c3)OCO4)CC2)=C[C@@H](C2CC2)[C@@H]1CCCO	51	67	3	42*	20	56	-1	93	87	90	90	90	RGS-Gao=51*
CC(=O)Nc1ccc(C=C(C(C)=O)C(C)=O)cc1	102	104	4	?	.	104	.	.	.	.	.	.
COc1ccc(Cn2nnnc2C(c2cc3cc(C)ccc3[nH]c2=O)N2CCOCC2)cc1 (stereo not drawn)	98	99	15	98	23	99	.	.	.	.	.	.
CC1=CC2=NC(=O)/C(=C\c3ccc(-c4ccc(Cl)cc4)o3)C(=N)N2O1	153*[activator]	115	208*	167*[activator]	9	429	2	103	101	113	96	236*[activator]
CC1=CN2CC(O)CN=C2C=C1 (stereo not drawn)	.	.	.	.	39	.	2	100	95	98	99	108
COc1ccc(C2=CC(=O)C=CC2=O)cc1	93	71	5	?	.	67	1	53*	80	15*	97	32*
S=C(Nc1ccc(Nc2ccccc2)cc1)NN1CCOCC1	101	101	5	?	.	106	.	.	.	.	.	.
CC(=O)Nc1cnc2ccccc2n1	113	102	102*	181*[activator]	24	108	0	100	102	97	96	91	RGS-Gao=113*
CCOC(=O)c1cccc(NC(=O)Cn2c(CC(=O)NC)nc3ccccc32)c1	172*[activator]	122	18	116	10	191*[activator]	-2	102	109	105	105	117
CC1Cc2ccccc2N1C(=S)NC(=O)C1(C)CC1(Cl)Cl (stereo not drawn)	8.4*	31*	4	13*	15	7.2*	0	99	99	101	101	98
COc1cc(CC(=O)N2CCc3ccccc32)cc(OC)c1OC	146	.	.	.	44	.	2	100	99	98	98	98
Fc1ccc(N/N=C/c2ccncc2)c(F)c1	104	117	4	106	14	141	.	.	.	.	.	.
CCC(=O)Oc1ccc(C(=O)Nc2ccc3c(c2)OCO3)cc1	103	102	7	100	15	104	.	.	.	.	.	.
CCc1ccccc1NC(=O)C1CCN(C(=O)c2ccc([N+](=O)[O-])cc2)CC1	105	103	7	101	20	100	.	.	.	.	.	.
O=C(Nc1ccc(Cl)c(-c2nc3ccccc3[nH]2)c1)c1ccc2c(c1)OCO2	107	136	6	103	9	215*[activator]	0	106	106	108	104	100	RGS-Gao=107*
